Laboratory results as given in the supplement of paper PMC11732987, “Enantioselective OTUD7B fragment discovery through chemoproteomics screening and high-throughput optimisation” (Communications Chemistry, 2025).

How the values were obtained:
Assay in all cases: log2 ratio of Biotin-Ahx-Ub-VS probe labelling (fragment/DMSO); higher = less target engagement (more negative = stronger competition), active = hit call of the paper (q ≤ 0.05, log2 ratio ≤ -1)
Conditions in all cases: compound concentration: 200 uM; treatment time: 3 h
[1] = target: T1, OTUD6B (UniProt Q8N6M0)
T1 sequence (whole entry): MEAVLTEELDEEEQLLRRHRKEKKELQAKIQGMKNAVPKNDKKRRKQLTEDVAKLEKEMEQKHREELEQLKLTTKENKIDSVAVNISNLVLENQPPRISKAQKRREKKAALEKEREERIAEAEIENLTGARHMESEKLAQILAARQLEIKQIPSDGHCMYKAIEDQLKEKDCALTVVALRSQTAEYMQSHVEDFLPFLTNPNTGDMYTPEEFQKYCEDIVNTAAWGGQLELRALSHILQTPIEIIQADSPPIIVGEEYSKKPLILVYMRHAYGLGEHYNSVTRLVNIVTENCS
Procedure, shortened: (§1)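 Fragment (200 µM) or vehicle was incubated for 3 h with triplicate HEK293T lysate samples of 495 µg, which were then treated with Biotin-Ahx-Ub-VS at 0.5 µM final for 1 h. Labelled DUBs were enriched on NeutrAvidin, digested with LysC and trypsin, and analysed by diaPASEF LC-MS/MS. Values are average log2 fragment/vehicle ratios from an unpaired t-test on global-median-normalised Spectronaut label-free quantities, using proteins with ≥2 unique peptides.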

[2] = target: T2, OTUD7B (UniProt Q6GQQ9)
T2 sequence (whole entry): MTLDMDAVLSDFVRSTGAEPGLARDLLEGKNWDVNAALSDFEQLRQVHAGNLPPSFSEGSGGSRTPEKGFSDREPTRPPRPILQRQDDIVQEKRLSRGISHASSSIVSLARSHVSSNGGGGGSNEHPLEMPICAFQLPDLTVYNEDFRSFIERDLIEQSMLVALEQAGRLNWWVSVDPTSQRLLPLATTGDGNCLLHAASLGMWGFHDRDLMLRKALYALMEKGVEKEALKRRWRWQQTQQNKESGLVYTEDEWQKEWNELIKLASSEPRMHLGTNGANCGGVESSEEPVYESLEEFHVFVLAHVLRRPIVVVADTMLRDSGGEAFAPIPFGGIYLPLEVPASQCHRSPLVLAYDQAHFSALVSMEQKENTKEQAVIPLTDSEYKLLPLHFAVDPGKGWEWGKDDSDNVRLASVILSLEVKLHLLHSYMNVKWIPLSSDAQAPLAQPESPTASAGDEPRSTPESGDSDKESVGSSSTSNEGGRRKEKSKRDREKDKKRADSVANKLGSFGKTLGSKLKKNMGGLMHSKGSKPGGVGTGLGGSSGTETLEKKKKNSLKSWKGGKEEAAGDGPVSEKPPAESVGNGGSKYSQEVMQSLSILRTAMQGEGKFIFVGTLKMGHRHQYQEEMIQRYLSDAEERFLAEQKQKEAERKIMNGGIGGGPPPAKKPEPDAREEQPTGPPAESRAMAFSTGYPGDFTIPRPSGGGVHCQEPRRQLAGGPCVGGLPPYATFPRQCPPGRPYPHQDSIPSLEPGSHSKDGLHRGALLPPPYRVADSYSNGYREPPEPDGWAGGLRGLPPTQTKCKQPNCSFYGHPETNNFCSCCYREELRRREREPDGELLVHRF
Procedure, shortened: as §1

[3] = target: PRPF8 (UniProt Q6P2Q9)
Procedure, shortened: as §1

[4] = target: T3, PSMD7 (UniProt P51665)
T3 sequence (whole entry): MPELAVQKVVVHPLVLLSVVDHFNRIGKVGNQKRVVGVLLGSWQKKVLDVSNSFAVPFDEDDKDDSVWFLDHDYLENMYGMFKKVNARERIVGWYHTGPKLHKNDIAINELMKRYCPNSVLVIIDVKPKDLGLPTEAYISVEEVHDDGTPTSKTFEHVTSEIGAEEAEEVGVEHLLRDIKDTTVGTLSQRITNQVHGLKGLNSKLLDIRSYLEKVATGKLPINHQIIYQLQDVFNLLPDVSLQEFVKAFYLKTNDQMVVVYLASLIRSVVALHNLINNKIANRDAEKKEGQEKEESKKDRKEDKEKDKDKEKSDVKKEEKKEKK
Procedure, shortened: as §1

[5] = target: UCHL1 (UniProt P09936)
Sequence of UCHL1 (P09936 whole entry, looked up): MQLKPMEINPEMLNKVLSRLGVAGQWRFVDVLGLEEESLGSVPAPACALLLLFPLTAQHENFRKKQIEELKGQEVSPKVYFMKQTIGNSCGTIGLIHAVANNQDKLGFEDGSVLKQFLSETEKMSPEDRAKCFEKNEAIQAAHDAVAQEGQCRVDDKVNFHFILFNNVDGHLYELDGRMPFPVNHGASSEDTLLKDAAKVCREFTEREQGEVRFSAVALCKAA
Procedure, shortened: as §1

[6] = target: T4, UCHL3 (UniProt P15374)
T4 sequence (whole entry): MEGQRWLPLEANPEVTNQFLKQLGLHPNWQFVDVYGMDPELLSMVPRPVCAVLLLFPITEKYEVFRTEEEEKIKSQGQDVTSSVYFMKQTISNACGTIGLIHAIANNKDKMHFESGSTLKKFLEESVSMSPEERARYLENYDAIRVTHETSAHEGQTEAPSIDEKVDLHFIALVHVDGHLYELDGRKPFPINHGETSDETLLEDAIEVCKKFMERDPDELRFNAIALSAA
Procedure, shortened: as §1

[7] = target: T5, UCHL5 (UniProt Q9Y5K5)
T5 sequence (whole entry): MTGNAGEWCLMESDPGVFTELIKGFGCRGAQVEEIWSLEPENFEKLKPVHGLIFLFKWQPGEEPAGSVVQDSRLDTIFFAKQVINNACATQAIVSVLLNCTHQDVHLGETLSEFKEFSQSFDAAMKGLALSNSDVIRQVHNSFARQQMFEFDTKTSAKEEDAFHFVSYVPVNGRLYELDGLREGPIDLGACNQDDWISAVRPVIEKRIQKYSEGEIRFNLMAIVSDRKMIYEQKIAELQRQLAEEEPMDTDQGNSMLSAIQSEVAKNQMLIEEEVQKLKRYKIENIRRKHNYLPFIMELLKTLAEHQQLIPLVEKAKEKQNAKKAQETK
Procedure, shortened: as §1

[8] = target: USP10 (UniProt Q14694)
Sequence of USP10 (Q14694 whole entry): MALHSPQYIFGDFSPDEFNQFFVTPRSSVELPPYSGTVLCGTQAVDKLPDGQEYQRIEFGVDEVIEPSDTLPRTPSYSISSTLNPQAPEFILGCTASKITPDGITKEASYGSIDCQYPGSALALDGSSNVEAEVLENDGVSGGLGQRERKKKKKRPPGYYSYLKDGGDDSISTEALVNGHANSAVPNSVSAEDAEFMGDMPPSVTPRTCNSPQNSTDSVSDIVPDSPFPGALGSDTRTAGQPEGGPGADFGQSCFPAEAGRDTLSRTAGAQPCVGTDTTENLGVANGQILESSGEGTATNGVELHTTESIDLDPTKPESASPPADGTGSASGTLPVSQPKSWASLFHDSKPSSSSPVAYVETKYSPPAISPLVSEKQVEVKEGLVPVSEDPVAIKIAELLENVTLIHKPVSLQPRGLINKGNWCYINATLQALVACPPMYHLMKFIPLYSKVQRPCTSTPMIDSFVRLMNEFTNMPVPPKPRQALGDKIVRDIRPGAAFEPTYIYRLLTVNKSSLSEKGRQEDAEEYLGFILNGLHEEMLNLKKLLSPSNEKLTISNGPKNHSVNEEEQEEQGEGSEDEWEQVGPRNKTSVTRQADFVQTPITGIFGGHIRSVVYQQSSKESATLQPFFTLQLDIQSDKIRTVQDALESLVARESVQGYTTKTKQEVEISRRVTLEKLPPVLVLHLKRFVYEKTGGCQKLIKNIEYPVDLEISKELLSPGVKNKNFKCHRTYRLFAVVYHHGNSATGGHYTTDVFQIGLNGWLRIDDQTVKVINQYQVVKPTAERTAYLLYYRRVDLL
Procedure, shortened: as §1

[9] = target: T6, USP15 (UniProt Q9Y4E8)
T6 sequence (whole entry): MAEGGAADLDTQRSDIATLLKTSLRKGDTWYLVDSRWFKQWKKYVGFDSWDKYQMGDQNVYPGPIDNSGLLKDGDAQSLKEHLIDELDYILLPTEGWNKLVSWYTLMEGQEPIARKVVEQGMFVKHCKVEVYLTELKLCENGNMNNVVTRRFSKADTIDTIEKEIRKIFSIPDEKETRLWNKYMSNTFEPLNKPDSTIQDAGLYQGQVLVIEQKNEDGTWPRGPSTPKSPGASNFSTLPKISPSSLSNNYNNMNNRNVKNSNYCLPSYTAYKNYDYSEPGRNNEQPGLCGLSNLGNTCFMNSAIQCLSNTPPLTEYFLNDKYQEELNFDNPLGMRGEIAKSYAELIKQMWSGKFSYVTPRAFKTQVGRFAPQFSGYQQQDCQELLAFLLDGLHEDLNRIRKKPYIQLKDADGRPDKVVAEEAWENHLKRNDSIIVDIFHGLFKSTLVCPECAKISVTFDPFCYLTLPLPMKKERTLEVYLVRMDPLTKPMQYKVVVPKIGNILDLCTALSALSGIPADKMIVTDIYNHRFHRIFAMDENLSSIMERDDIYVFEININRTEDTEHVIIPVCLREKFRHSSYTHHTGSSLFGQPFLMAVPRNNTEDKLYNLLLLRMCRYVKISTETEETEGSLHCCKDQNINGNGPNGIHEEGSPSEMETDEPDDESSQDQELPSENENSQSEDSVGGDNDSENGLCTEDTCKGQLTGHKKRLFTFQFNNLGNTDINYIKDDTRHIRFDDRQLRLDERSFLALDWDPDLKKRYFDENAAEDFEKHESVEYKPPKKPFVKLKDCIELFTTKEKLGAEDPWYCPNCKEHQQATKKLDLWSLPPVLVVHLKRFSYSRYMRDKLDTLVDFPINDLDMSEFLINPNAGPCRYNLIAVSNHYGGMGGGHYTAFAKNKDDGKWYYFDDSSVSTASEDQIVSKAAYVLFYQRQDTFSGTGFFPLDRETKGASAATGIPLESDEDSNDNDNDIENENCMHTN
Procedure, shortened: as §1

[10] = target: USP16 (UniProt Q9Y5T5)
Sequence of USP16 (Q9Y5T5 whole entry, looked up): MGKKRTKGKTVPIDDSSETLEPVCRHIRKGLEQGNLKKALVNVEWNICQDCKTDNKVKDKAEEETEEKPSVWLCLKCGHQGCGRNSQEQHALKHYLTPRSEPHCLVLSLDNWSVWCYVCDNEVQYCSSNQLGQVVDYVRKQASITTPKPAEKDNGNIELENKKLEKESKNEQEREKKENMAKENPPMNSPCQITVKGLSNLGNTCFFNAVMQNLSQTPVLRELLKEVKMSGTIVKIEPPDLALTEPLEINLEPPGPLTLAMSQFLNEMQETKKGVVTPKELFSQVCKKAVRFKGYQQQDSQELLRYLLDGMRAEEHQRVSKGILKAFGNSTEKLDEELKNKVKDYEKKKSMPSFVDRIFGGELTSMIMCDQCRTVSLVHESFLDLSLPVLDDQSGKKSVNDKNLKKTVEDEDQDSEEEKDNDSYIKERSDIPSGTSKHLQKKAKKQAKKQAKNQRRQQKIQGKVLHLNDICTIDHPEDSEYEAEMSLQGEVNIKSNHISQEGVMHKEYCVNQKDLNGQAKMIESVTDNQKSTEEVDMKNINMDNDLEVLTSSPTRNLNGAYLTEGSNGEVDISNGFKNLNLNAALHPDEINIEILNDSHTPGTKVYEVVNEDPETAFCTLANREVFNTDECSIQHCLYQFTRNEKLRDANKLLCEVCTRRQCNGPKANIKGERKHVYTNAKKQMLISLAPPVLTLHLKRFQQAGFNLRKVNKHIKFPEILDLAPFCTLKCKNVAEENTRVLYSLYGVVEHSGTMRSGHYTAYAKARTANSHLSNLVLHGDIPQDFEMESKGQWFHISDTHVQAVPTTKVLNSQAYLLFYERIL
Procedure, shortened: as §1

Measured: log2 ratio of Biotin-Ahx-Ub-VS probe labelling

O=C(CCl)NCc1ccc(Cl)cc1
active: [5] -1.24
inactive: [1] -0.0688 | [2] -0.726 | [3] 0.0877 | [4] 0.0253 | [6] 0.379 | [7] -0.00645 | [8] -0.179 | [9] 0.049 | [10] -0.354
